A number with no mark means an inactive call. A call without a number means that no potency is given here. For part of these data: Potency and affinity values are given separately. Activity calls are given as the source filed them. Unless noted, how the calls were made is not given here.
How the values were obtained:
[1] = antimalarial activity against Dd2 strain (AID 2302;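 active means growth inhibition above 50% at the single 2 µM test dose, taken to imply half-maximal potency below 2 µM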); details: P. falciparum Dd2 in RBCs, LDH growth readout, 72 h; at 2 µM; stronger effect = higher value
[2] = human hepatoma cell viability loss – ATP luminescence, cytotoxicity control for P. falciparum antimalarial project, primary screen (AID 2303;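 active means inhibition above 50%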); details: HepG2 viability, 24-48 h, at 10 µM, stronger effect = higher value
[3] = target: L-lactate dehydrogenase (Plasmodium falciparum (isolate CDC / Honduras)) (UniProt Q27743); experiment: PfLDH activity inhibition – cell lysate, 3D7 strain, counter-screen for P. falciparum growth inhibition project (AID 2304); details: P. falciparum 3D7 crude extract, LDH APAD/NBT absorbance; at 2 µM; stronger effect = higher value
Sequence of L-lactate dehydrogenase (Plasmodium falciparum (isolate CDC / Honduras)) (Q27743 whole entry, looked up): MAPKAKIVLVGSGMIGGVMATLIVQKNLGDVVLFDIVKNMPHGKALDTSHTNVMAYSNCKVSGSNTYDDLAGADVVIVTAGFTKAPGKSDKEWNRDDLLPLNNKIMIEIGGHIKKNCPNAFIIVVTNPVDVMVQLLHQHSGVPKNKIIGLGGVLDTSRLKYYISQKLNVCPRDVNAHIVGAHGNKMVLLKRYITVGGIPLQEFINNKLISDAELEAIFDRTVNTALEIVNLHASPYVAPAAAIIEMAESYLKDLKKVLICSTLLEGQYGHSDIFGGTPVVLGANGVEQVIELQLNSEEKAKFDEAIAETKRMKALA

[4] = inhibition of 3D7 malaria parasite growth – strain 3D7 (AID 2306); details: P. falciparum 3D7 erythrocytic growth, LDH absorbance, 72 h; at 2 µM; stronger effect = higher value
[5] = target: Calcium-dependent protein kinase 1 (Plasmodium falciparum (isolate 3D7)) (UniProt P62344); experiment: PfCDPK1 kinase inhibitors, biochemical, TCAMS library (AID 1159585; cut-off not given, nearly all actives have IC50 up to about 0.98 µM;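 further: inhibitors leave more ATP so luminescence rises with inhibition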); details: recombinant PfCDPK1, Kinase-Glo ATP depletion luminescence
Sequence of Calcium-dependent protein kinase 1 (Plasmodium falciparum (isolate 3D7)) (P62344 whole entry, looked up): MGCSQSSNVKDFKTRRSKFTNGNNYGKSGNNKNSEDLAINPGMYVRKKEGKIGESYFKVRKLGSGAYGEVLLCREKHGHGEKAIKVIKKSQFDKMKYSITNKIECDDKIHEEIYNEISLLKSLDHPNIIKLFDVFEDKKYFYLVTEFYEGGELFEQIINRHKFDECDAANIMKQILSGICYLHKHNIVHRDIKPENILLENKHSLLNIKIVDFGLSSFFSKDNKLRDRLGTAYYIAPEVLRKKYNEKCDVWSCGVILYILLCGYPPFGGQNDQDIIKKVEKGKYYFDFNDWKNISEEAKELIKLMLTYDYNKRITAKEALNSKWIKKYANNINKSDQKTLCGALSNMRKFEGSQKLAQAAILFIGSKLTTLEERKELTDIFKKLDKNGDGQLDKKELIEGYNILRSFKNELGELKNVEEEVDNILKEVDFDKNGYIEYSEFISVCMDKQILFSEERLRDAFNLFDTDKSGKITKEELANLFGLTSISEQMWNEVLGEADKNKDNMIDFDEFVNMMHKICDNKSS

[6] = target: Plasmodium falciparum protein kinase 6 (PK6, PF3D7_1337100) (UniProt Q8IDW1); experiment: PfPK6 kinase inhibitors, biochemical, TCAMS library (AID 1159586); details: recombinant PfPK6, Kinase-Glo ATP depletion luminescence
Sequence of Plasmodium falciparum protein kinase 6 (PK6, PF3D7_1337100) (Q8IDW1 1-305): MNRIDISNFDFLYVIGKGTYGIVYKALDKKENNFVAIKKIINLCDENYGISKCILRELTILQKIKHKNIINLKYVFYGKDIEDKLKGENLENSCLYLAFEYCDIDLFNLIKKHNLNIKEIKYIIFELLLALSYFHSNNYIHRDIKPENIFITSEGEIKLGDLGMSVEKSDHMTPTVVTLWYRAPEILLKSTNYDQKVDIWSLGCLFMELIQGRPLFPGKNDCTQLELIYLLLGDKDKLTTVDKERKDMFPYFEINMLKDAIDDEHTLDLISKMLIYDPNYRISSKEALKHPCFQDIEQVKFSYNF

[7] = target: Protein kinase 7 (PK7), Plasmodium falciparum 3D7 (PF3D7_0213400) (UniProt Q7YTF7); experiment: inhibition of Plasmodium PK7 catalytic activity – biochemical, TCAMS antimalarial set, Kinase-Glo luminescence (AID 1159587); details: recombinant PfPK7, Kinase-Glo ATP depletion luminescence
Sequence of Protein kinase 7 (PK7), Plasmodium falciparum 3D7 (PF3D7_0213400) (Q7YTF7 1-343): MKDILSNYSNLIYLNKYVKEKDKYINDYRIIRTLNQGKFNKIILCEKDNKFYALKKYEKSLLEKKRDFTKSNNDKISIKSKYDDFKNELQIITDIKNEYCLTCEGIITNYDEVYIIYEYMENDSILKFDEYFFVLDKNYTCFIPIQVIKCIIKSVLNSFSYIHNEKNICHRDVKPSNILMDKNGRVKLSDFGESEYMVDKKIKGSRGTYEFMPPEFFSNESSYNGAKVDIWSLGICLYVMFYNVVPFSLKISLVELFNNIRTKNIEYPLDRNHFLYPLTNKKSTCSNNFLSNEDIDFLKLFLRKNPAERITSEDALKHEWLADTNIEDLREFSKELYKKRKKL

[8] = target: Calcium-dependent protein kinase 4 (Plasmodium falciparum (isolate 3D7)) (UniProt Q8IBS5); experiment: PfCDPK4 kinase inhibitors, biochemical, TCAMS library (AID 1159588; cut-off not given, nearly all actives have IC50 up to about 0.91 µM); details: recombinant PfCDPK4, Kinase-Glo ATP depletion luminescence
Sequence of Calcium-dependent protein kinase 4 (Plasmodium falciparum (isolate 3D7)) (Q8IBS5 whole entry, looked up): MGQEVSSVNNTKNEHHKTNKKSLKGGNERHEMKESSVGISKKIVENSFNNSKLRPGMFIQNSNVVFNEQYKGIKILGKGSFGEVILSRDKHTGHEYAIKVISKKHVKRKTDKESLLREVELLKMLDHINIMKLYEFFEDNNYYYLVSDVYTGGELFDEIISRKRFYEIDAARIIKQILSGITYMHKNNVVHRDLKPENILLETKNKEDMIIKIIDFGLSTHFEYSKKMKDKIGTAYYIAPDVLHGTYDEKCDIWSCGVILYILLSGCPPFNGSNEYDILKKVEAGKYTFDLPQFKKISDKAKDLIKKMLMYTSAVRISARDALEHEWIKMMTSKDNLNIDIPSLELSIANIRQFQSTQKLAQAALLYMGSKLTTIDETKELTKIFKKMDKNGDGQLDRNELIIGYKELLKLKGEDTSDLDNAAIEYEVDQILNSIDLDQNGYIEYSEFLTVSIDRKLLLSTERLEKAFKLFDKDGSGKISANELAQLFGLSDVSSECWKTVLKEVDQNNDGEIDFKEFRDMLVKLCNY

Compound | growth inhibition [1] | inhibition [2] | inhibition [3] | growth inhibition [4] | outcome [5] | outcome [6] | outcome [7] | outcome [8]
O=C(C=Cc1ccc(Cl)c(Cl)c1)NCCCCCN1CCC(CCNC(=O)c2ccc3c(c2)OCO3)CC1 | 2% | 35% | -3% | 99% (active) | inactive | inactive | inactive | inactive
CN(Cc1ccccc1)C(=O)CCNS(=O)(=O)c1cc(Br)cnc1N | 61% (active) | -5% | 4% | 91% (active) | inactive | inactive | inactive | inactive
CC(C)CCN=C(N)Nc1ccc(OCCCCCOc2ccc(NC(N)=NCCC(C)C)cc2)cc1 | 67% (active) | 14% | 6% | 85% (active) | inactive | inactive | inactive | inactive
COc1ccc2nccc([C@@H](O)CN3CCC(NC(=O)/C(=C/c4ccccc4)c4ccc(-c5ccccc5)cc4)CC3)c2c1 | 38% | 4% | 0% | 94% (active) | inactive | inactive | inactive | inactive
Cc1ccc(O)cc1C[C@@H]1C(=O)CC[C@@]2(C)[C@H]1CC[C@]2(C)O | -6% | 4% | 1% | 96% (active) | inactive | inactive | inactive | inactive
COc1ccc2nccc([C@@H](O)CN3CCC(NC(=O)c4ccc5cc[nH]c5c4)CC3)c2c1 | 23% | 21% | -6% | 91% (active) | inactive | inactive | inactive | inactive
CCc1ccccc1OCCCON1C(N)=NC(N)=NC1(C)C | 97% (active) | 77% (active) | -2% | 95% (active) | inactive | inactive | inactive | inactive
c1ccc(CCNCc2cccc(-c3ccccc3CNCc3ccc4c(c3)OCO4)c2)nc1 | 80% (active) | 41% | -2% | 90% (active) | inactive | inactive | inactive | inactive
CN(C)Cc1ccc2nc(-c3cccc(Cc4cc(Cl)ccc4OCc4ccc(Cl)cc4F)n3)[nH]c2c1 | 26% | 43% | 1% | 93% (active) | inactive | inactive | inactive | inactive
CS(=O)(=O)CCNCc1cccc(-c2cc3nccc(Nc4ccc(Oc5ccccc5)cc4)c3cc2Cl)c1 | 82% (active) | 2% | -3% | 100% (active) | inactive | inactive | inactive | inactive
NC1CCCN(Cc2ccc(-c3ccc(-c4nc5ccccc5[nH]4)s3)cc2)C1 (stereo not drawn) | 99% (active) | 40% | -2% | 102% (active) | inactive | inactive | inactive | inactive
COc1ccc(NC(=O)N2CCc3ccc(OCCN(C(C)C)C(C)C)cc32)cc1C(F)(F)F | 6% | -1% | -2% | 90% (active) | inactive | inactive | inactive | inactive
COc1ccccc1C1CCN(CCN2CCC(NC(=O)c3ccc(-c4ccc(C#N)cc4)cc3)CC2)CC1 | 42% | 31% | -5% | 99% (active) | inactive | inactive | inactive | inactive
OCC1CCCCN1Cc1cccc(-c2cccc(-c3nc4ccccc4[nH]3)c2)c1 (stereo not drawn) | 4% | 24% | 0% | 95% (active) | inactive | inactive | inactive | inactive
O=C(/C=C/c1ccc(Cl)c(Cl)c1)NC1CCN(CCNC(=O)c2cccc(Cl)c2)CC1 | 45% | 22% | 0% | 103% (active) | inactive | inactive | inactive | inactive
COCc1ccc(CN2CCC(C(=O)Nc3ccc(-c4nc5ccccc5[nH]4)cc3)CC2)o1 | 13% | 13% | -5% | 97% (active) | inactive | inactive | inactive | inactive
COCCNCc1cccc(-c2cccc(CNC3CCN(Cc4ccccc4)CC3)c2)c1 | 99% (active) | 28% | -4% | 101% (active) | inactive | inactive | inactive | inactive
COc1cc(-c2ccc3c(-c4ccc(C(=O)N5CCN(C)CC5)cc4)[nH]nc3n2)cc(OC)c1OC | 54% (active) | 27% | 4% | 91% (active) | inactive | inactive | inactive | inactive

Compound | growth inhibition [1] | inhibition [2] | inhibition [3] | growth inhibition [4] | outcome [5] | outcome [6] | outcome [7] | outcome [8]
CC(C)(C(=O)Nc1ccc(C2CCC(NCC3CC3)CC2)c(Cl)c1)c1ccc(C(F)(F)F)cc1 (stereo not drawn) | 18% | 64% (active) | -1% | 97% (active) | inactive | inactive | inactive | inactive
CCN(CC)CCN(Cc1ccc(-c2ccc(C(F)(F)F)cc2)nc1)C(=O)Cn1c(SCc2ccc(F)cc2)nc(=O)c2sccc21 | 66% (active) | 43% | -2% | 96% (active) | inactive | inactive | inactive | inactive
CN1C(C)(C)CC(NC(=O)c2ccc(-c3nc4ccc(Cl)cc4[nH]3)cc2)CC1(C)C | 36% | 23% | -3% | 99% (active) | inactive | inactive | inactive | inactive
COc1ccc(CNc2ccc3nc(N)nc(N)c3c2)cc1 | 84% (active) | 39% | -4% | 99% (active) | inactive | inactive | inactive | inactive
COc1ccc(-c2cccc(NC(=O)c3cccc(C#N)c3)c2)cc1CN1CCC(O)CC1 | 13% | 30% | -3% | 97% (active) | inactive | inactive | inactive | inactive
O=C(NCCNc1ccnc(Nc2ccc(F)cc2)n1)Nc1ccccc1F | 4% | 22% | 5% | 93% (active) | inactive | inactive | inactive | inactive
Cc1cc(Nc2ccc(Cl)c(Cl)c2)n2nc(C)nc2n1 | 97% (active) | 6% | -4% | 97% (active) | inactive | inactive | inactive | inactive
O=C(N[C@H]1CCN(Cc2ccc(OCCN3CCCC3)c3ccccc23)C1)c1ccc(Cl)c(Cl)c1 | 51% (active) | 90% (active) | -1% | 100% (active) | inactive | inactive | inactive | inactive
CCC(CC(C)C(=O)O)=C(c1ccccc1)c1ccccc1 (stereo not drawn) | 1% | 12% | 5% | 98% (active) | inactive | inactive | inactive | inactive
Cc1c(Cl)ccc2sc(N3CCN(C(=O)c4ccc([N+](=O)[O-])o4)CC3)nc12 | 93% (active) | -2% | 3% | 96% (active) | inactive | inactive | inactive | inactive
Cc1ccc(-c2ccn(Cc3cccc(OCc4ccccc4)c3)n2)cn1 (tested in a mixture with another compound) | 64% (active) | -4% | 0% | 82% (active) | inactive | inactive | inactive | inactive
Cc1ccc2nc(NC#N)[nH]c2c1 | -3% | 7% | 2% | 96% (active) | inactive | inactive | inactive | inactive
O=C(/C=C/c1ccc(Cl)c(Cl)c1)NCCCCCN1CCC(NC(=O)NC2CCCCCC2)CC1 | 41% | 15% | -3% | 99% (active) | inactive | inactive | inactive | inactive
COc1cc2nc(NCCC(C)C)n3nc(-c4ccccc4)nc3c2cc1OC | 97% (active) | -7% | 4% | 94% (active) | inactive | inactive | inactive | inactive
CC(C)N1CCC(N(Cc2ccc(-c3ccc(C(F)(F)F)cc3)cc2)C(=O)Cn2c(SCc3cccc(F)c3F)cc(=O)c3ccccc32)CC1 | 77% (active) | 52% (active) | 1% | 100% (active) | inactive | inactive | inactive | inactive
CC(=O)Nc1ccc(CN2CCC(CNC(=O)c3cc(-c4cccc(Cl)c4)cs3)C2)cc1 (stereo not drawn) | 1% | 24% | 2% | 91% (active) | inactive | inactive | inactive | inactive
COc1cc(NCC2(CNCc3cn(Cc4ccccc4)c4ccccc34)CCCCC2)nc2ccccc12 | 12% | 65% (active) | 5% | 95% (active) | inactive | inactive | inactive | inactive
CC(=O)N[C@H](C(=O)Nc1ccc(-c2ccc(-c3nc4ccc(C(F)(F)F)cc4[nH]3)cc2)cc1)C(C)C | 76% (active) | 24% | 7% | 88% (active) | inactive | inactive | inactive | inactive

Source: PubChem BioAssay
